According to PubChem BioAssay (EPA / NIEHS):
The source made the active and inactive calls. How the source made its calls: active means hit-call score of the fitted dose curve at least 0.9, where 1 is the maximum; inactive means score below 0.9.

Experiments:
Details in all cases: mRNA level, 48 h; actives raise or lower the signal
[1] = read-out: Cytochrome P450 3A4 (Homo sapiens) (UniProt P08684); assay: LTEA_HepaRG_CYP3A4: Life Technologies and Expression Analysis (LTEA) Assay for CYP3A4 using HepaRG (AID 2283487)
Summary of the method: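 Differentiated HepaRG cells, plated 48 h, then dosed 48 h in serum-free induction medium with 0.5% DMSO, 8 half-log concentrations up to 100 uM, duplicate. CYP3A4 mRNA by qRT-PCR, normalized to ACTB/GAPDH/POLR2A; bidirectional fit versus DMSO.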

[2] = read-out: DNA damage-inducible transcript 3 (DDIT3), DDIT3 (gene 1649); assay: LTEA_HepaRG_DDIT3: Life Technologies and Expression Analysis (LTEA) Assay for DNA damage-inducible transcript 3 (DDIT3) using HepaRG (AID 2283488)
Summary of the method: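 qRT-PCR readout (Fluidigm TaqMan), housekeeping-normalized to ACTB, GAPDH, POLR2A. HepaRG cells, 48 h exposure, 8-point half-log series from 100 uM in 0.5% DMSO, duplicates. Gain or loss of signal fitted against DMSO baseline.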

[3] = read-out: Early growth response protein 1 (EGR1) transcription factor, EGR1 (gene 1958); assay: LTEA_HepaRG_EGR1: Life Technologies and Expression Analysis (LTEA) Assay for Early growth response protein 1 (EGR1) transcription factor using HepaRG (AID 2283490)
Summary of the method: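 EGR1 transcript levels quantified by qRT-PCR (Fluidigm arrays) against three housekeeping genes after 48 h chemical exposure of HepaRG cells. Eight-point half-log series topping at 100 uM, 0.5% DMSO vehicle, analyzed for gain or loss.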

[4] = read-out: Ezrin (EZR), EZR (gene 7430); assay: LTEA_HepaRG_EZR: Life Technologies and Expression Analysis (LTEA) Assay for Ezrin (EZR) using HepaRG (AID 2283491)
Summary of the method: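 EZR transcript levels came from Fluidigm qRT-PCR and were normalized to three housekeeping genes after 48 h chemical exposure of HepaRG cells. Dosing used an 8-point half-log series with a 100 uM top concentration in 0.5% DMSO, tested in duplicate; both directions were fitted versus vehicle.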

[5] = read-out: Cytochrome P450 3A7 (Homo sapiens) (UniProt P24462); assay: LTEA_HepaRG_CYP3A7: Life Technologies and Expression Analysis (LTEA) Assay for CYP3A7 using HepaRG (AID 2283492)
Summary of the method: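 CYP3A7 transcript levels were read by TaqMan qRT-PCR on Fluidigm arrays after 48 h chemical exposure of human HepaRG cells, with housekeeping-gene normalisation. Eight half-log concentrations up to 100 uM in 0.5% DMSO were tested in duplicate.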

[6] = read-out: CYP3A5 (gene 1577); assay: LTEA_HepaRG_CYP3A5: Life Technologies and Expression Analysis (LTEA) Assay for CYP3A5 using HepaRG (AID 2283493)
Summary of the method: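 qRT-PCR read-out: CYP3A5 transcript in HepaRG lysates, housekeeping-normalized (ACTB/GAPDH/POLR2A), fitted bidirectionally against 0.5% DMSO baseline. Exposure 48 h, eight half-log concentrations up to 100 uM, duplicates.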

[7] = read-out: Fatty Acid-Binding Protein 1 (FABP1), FABP1 (gene 2168); assay: LTEA_HepaRG_FABP1: Life Technologies and Expression Analysis (LTEA) Assay for Fatty Acid-Binding Protein 1 (FABP1) using HepaRG (AID 2283494)
Summary of the method: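 FABP1 expression by TaqMan qRT-PCR, normalised to three housekeeping genes, in HepaRG cells after 48 h chemical treatment. Eight-point half-log series topping at 100 uM in 0.5% DMSO, duplicates; gain or loss fitted relative to vehicle.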

[8] = read-out: Cytochrome P450 4A22 (Homo sapiens) (UniProt Q5TCH4); assay: LTEA_HepaRG_CYP4A22: Life Technologies and Expression Analysis (LTEA) Assay for Cytochrome P450 4A22 (CYP4A22) using HepaRG (AID 2283495)
Summary of the method: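 HepaRG, 48 h post-plating -> serum-free induction medium; dosed 48 h, duplicate, 8 conc. (100 uM top, half-log), 0.5% DMSO. Readout: CYP4A22 mRNA by qRT-PCR, ACTB/GAPDH/POLR2A normalization; gain/loss fit relative to DMSO.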

[9] = read-out: Glutathione S-Transferase (GSTA2), GSTA2 (gene 2939); assay: LTEA_HepaRG_GSTA2: Life Technologies and Expression Analysis (LTEA) Assay for Glutathione S-Transferase (GSTA2) using HepaRG (AID 2283497)
Summary of the method: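 GSTA2 transcript levels came from Fluidigm TaqMan qRT-PCR normalized to three housekeeping genes, fitted in both directions against DMSO. HepaRG cultures received chemicals for 48 h in serum-free induction medium (0.5% DMSO), 8 half-log concentrations up to 100 uM, duplicate.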

[10] = read-out: Glutamate-cysteine ligase catalytic (GCLC), GCLC (gene 2729); assay: LTEA_HepaRG_GCLC: Life Technologies and Expression Analysis (LTEA) Assay for Glutamate-cysteine ligase catalytic (GCLC) using HepaRG (AID 2283498)
Summary of the method: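 Expression by TaqMan qRT-PCR, normalized to three housekeeping genes (ACTB, GAPDH, POLR2A), with up- or down-regulation fitted against DMSO. HepaRG cells dosed in duplicate for 48 h with 8 half-log concentrations up to 100 uM, vehicle 0.5% DMSO.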

[11] = read-out: growth arrest and DNA damage 45 (GADD45G), GADD45G (gene 10912); assay: LTEA_HepaRG_GADD45G: Life Technologies and Expression Analysis (LTEA) Assay for growth arrest and DNA damage 45 (GADD45G) using HepaRG (AID 2283499)
Summary of the method: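 HepaRG, 48 h exposure, top 100 uM, half-log 8-point series, 0.5% DMSO vehicle, duplicates. Readout: GADD45G transcript by qRT-PCR (Fluidigm array), housekeeping-normalised (ACTB/GAPDH/POLR2A). Bidirectional curve fit vs DMSO baseline.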

[12] = read-out: Glutamate-cysteine ligase regulatory (GCLM), GCLM (gene 2730); assay: LTEA_HepaRG_GCLM: Life Technologies and Expression Analysis (LTEA) Assay for Glutamate-cysteine ligase regulatory (GCLM) using HepaRG (AID 2283500)
Summary of the method: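 HepaRG, 48 h dosing, 100 uM top, half-log x8, 0.5% DMSO vehicle. Readout: GCLM mRNA by TaqMan qRT-PCR, housekeeping-normalized (ACTB/GAPDH/POLR2A). Curves fit bidirectionally vs DMSO baseline.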

[13] = read-out: Glutathione S-transferase M3 (GSTM3), GSTM3 (gene 2947); assay: LTEA_HepaRG_GSTM3: Life Technologies and Expression Analysis (LTEA) Assay for Glutathione S-transferase M3 (GSTM3) using HepaRG (AID 2283501)
Summary of the method: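 qRT-PCR read-out of GSTM3 transcript, normalized to three housekeeping genes, from human HepaRG cells after 48 h chemical exposure. Eight-point half-log series, top 100 uM, 0.5% DMSO vehicle; gain or loss fitted relative to DMSO baseline.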

[14] = read-out: Heat shock 70 kDa protein 1 (HSPA1A), gene 3303; assay: LTEA_HepaRG_HSPA1A: Life Technologies and Expression Analysis (LTEA) Assay for Heat shock 70 kDa protein 1 (HSPA1A) using HepaRG (AID 2283502)
Summary of the method: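 HepaRG, 48 h exposure, 8-pt half-log CRC from 100 uM in 0.5% DMSO, duplicates. Readout: TaqMan qRT-PCR of HSPA1A mRNA, housekeeping-normalized (ACTB/GAPDH/POLR2A). Bidirectional fit vs 0.5% DMSO baseline.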

[15] = read-out: Hypoxia-inducible factor 1-alpha (Homo sapiens) (UniProt Q16665); assay: LTEA_HepaRG_HIF1A: Life Technologies and Expression Analysis (LTEA) Assay for Hypoxia-inducible factor 1 (HIF1A) Trancription factor using HepaRG (AID 2283503)
Summary of the method: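 Gain- or loss-of-signal HIF1A mRNA changes are fitted against a DMSO baseline. HepaRG cultures receive eight concentrations, highest 100 uM, for 48 h in serum-free induction medium with 0.5% DMSO.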

[16] = read-out: 3-Hydroxy-3-Methylglutaryl-CoA Synthase 2 (HMGCS2), HMGCS2 (gene 3158); assay: LTEA_HepaRG_HMGCS2: Life Technologies and Expression Analysis (LTEA) Assay for 3-Hydroxy-3-Methylglutaryl-CoA Synthase 2 (HMGCS2) using HepaRG (AID 2283504)
Summary of the method: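 qRT-PCR read-out of HMGCS2 transcript, normalised to three housekeeping genes, in HepaRG cells after 48 h chemical exposure. Eight-point curves from 100 uM, half-log dilutions, 0.5% DMSO vehicle; gain or loss fitted relative to DMSO baseline.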

[17] = read-out: HGF (gene 3082); assay: LTEA_HepaRG_HGF: Life Technologies and Expression Analysis (LTEA) Assay for Hepatocyte Growth Facto (HGF) using HepaRG (AID 2283505)
Summary of the method: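 HepaRG, 48 h dosing, 8-pt half-log series from 100 uM in 0.5% DMSO, duplicates. Readout: TaqMan qRT-PCR of HGF mRNA, housekeeping-normalized; bidirectional curve fit vs DMSO baseline.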

[18] = read-out: Insulin Like Growth Factor 1 (IGF1), IGF1 (gene 3479); assay: LTEA_HepaRG_IGF1: Life Technologies and Expression Analysis (LTEA) Assay for Insulin Like Growth Factor 1 (IGF1) using HepaRG (AID 2283506)
Summary of the method: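 qRT-PCR readout of IGF1 mRNA, normalized to three housekeeping genes, after 48 h chemical exposure of HepaRG cells. Concentrations: 8-point half-log series, top 100 uM, 0.5% DMSO vehicle. Gain or loss fitted against DMSO baseline.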

Measured: AC50

Sequence of Hypoxia-inducible factor 1-alpha (Homo sapiens) (Q16665 whole entry, looked up): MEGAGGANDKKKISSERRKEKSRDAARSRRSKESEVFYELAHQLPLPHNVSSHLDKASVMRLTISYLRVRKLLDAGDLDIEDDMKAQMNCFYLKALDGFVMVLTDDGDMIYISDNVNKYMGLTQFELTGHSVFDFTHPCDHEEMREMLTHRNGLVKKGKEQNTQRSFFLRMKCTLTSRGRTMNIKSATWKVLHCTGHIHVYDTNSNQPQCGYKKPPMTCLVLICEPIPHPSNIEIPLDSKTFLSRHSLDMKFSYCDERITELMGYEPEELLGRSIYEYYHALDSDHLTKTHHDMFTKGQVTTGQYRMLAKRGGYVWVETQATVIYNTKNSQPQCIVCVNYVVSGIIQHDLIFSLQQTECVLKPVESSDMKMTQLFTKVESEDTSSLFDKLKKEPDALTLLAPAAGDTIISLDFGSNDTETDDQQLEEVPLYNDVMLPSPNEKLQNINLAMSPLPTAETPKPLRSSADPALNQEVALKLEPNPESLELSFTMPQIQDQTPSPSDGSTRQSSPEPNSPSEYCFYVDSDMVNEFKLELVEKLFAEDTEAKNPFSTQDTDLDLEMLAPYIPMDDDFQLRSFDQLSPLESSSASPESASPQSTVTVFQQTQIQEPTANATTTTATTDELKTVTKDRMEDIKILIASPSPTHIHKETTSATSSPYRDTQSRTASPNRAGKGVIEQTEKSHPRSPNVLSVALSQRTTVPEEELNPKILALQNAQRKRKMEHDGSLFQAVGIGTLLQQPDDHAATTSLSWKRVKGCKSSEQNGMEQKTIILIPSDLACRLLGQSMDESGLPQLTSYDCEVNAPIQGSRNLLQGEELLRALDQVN
Sequence of Cytochrome P450 3A7 (Homo sapiens) (P24462 whole entry, looked up): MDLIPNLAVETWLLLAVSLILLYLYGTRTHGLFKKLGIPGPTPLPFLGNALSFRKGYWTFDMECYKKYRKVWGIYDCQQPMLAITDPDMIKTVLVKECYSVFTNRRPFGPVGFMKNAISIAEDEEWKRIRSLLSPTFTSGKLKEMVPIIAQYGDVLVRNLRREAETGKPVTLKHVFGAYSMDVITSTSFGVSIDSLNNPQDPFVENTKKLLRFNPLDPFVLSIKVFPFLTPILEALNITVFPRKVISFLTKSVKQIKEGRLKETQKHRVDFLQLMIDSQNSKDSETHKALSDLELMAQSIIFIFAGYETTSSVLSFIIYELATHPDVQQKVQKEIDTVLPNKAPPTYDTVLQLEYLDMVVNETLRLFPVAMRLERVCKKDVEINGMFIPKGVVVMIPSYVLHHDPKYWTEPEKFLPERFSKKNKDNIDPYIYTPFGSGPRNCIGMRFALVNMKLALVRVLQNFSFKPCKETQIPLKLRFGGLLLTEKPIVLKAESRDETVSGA
Sequence of Cytochrome P450 3A4 (Homo sapiens) (P08684 whole entry, looked up): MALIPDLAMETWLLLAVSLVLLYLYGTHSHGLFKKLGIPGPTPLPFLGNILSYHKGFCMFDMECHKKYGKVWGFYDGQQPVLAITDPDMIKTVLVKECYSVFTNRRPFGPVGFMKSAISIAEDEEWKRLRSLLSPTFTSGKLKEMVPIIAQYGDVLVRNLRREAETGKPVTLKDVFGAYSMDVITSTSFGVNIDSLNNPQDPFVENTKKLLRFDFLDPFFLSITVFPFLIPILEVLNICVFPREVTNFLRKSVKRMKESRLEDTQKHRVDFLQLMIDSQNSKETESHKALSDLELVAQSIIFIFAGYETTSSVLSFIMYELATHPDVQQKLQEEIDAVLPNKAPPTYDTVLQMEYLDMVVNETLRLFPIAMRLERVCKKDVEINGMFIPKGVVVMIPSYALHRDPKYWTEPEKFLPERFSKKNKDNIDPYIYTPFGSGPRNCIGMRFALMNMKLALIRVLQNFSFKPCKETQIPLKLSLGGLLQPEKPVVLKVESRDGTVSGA

COP(=O)(OC)SCn1c(=O)oc2cc(Cl)cnc21
active: [1] 37.3 µM | [5] 50 µM | [6] 37.8 µM | [8] 46.7 µM | [9] 65 µM | [17] 65.9 µM
inactive: all other assays above

O=C(O)c1cc(Oc2ccc(C(F)(F)F)cc2Cl)ccc1[N+](=O)[O-]
active: [5] 50 µM | [6] 50 µM | [7] 20.3 µM | [16] 50 µM
not listed: [1] | [18]
inactive: all other assays above

CCCSP(=O)(OCC)SCCC
active: [7] 15.5 µM | [18] 27.7 µM
not listed: [1] | [13]
inactive: all other assays above

CCC(=O)Nc1ccc(Cl)c(Cl)c1
active: [7] 9.92 µM | [9] 72.5 µM | [12] 50 µM
inactive: all other assays above
